Experiment [1] deals with Wnt5a (protein binding on small-molecule microarray). In words: Wnt5a binders on small-molecule microarray, primary screen, biophysical, 635/667 nm fluorescence (AID 1142).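 Note: fluorescence read at 667 nm with signal to noise per printed feature.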 The following applies: 635 nm fluorescence, higher = more signal.
The nature of experiment [2]: cell viability in Huh7 cells, primary screen, cytotoxicity control for HCV replication inhibitor project, CellTiter-Glo luminescence, basal, 48 h (AID 1143).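 Note: Huh7 hepatoma cells carrying a hepatitis C replication reporter with no stimulus; test concentration not given here.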 The following applies: Huh7 HCV replicon, higher = more signal, called active from +8 up or from −8 down.
Experiment [3] is described as follows: P. aeruginosa biofilm formation inhibitors, primary screen, PAO1 strain, BacTiter-Glo luminescence, LB-PBS (AID 1144). The following applies: 12 h, higher = more signal.
Experiment [4] in a line: CREB reporter modulators without forskolin, primary screen, cell-based, PC12, CRE-LacZ reporter, unstimulated (AID 1145). The following applies: no forskolin, luminescence, 4.5 h, higher = more signal, called active from +8 up or from −8 down.
A short description of experiment [5]: CREB reporter modulators under forskolin, primary screen, cell-based, PC12, CRE-LacZ reporter, forskolin-stimulated (AID 1146).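 Note: PC12 cells with 6xCRE LacZ reporter stimulated by forskolin 10 µM; beta-galactosidase reporter signal reflecting CREB driven transcription.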 Particulars: luminescence, 4.5 h, higher = more signal, called active from +8 up or from −8 down.
The target in experiment [6] is Streptavidin (Streptomyces avidinii) (UniProt P22629). In words: streptavidin binders on small-molecule microarray, primary screen, artefact control for SMM compound annotation, biophysical, 635/667 nm fluorescence (AID 1147).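 Note: signal reflects streptavidin binding to arrayed compounds as a control protein.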 The following applies: streptavidin binding, higher = more signal.
A short description of experiment [7]: small-molecule binders of probe aInhba, primary screen, biochemical, small-molecule microarray, 635/667 nm fluorescence (AID 1148).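 Note: score merges 667nm spot fluorescence with signal-to-noise for antibody binding to printed compounds.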 Particulars: higher = more signal.
In experiment [8] the target is Torsin-1A (Homo sapiens) (UniProt O14656). In words: torsin A binders from cell lysate, primary screen, small-molecule microarray, wild-type, 635/667 nm (AID 1149). The following applies: COS7 hTOR1A-WT lysate, 635 nm fluorescence, higher = more signal.
For experiment [9] the target is unchanged. Put plainly: small-molecule binders of mutant TOR1A in lysate, primary screen, cell lysate, small-molecule microarray, COS7 lysate, 635/667 nm fluorescence (AID 1150).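 Note: score pools 667 nm emission and signal to noise measuring lysate protein binding.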 Particulars: COS7 hTOR1A mutant lysate, 635 nm fluorescence, higher = more signal.
The subject of experiment [10] is Sonic hedgehog protein (Shh). In words: small-molecule binders of Shh protein, primary screen, biochemical, small-molecule microarray, 635/667 nm fluorescence (AID 1151).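 Note: Shh protein binding to compounds spotted on small-molecule microarray slides; score combines spot fluorescence intensity with signal-to-noise across triplicate slides.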 The following applies: small-molecule microarray binding, 635 nm fluorescence; higher = more signal.

In PubChem BioAssay one finds composite z-score and z-score data, which are given here for 14 compounds.

The source made the active and inactive calls. Unless noted, the rule behind the calls is not given here.

Streptavidin (Streptomyces avidinii), sequence (P22629 whole entry, looked up): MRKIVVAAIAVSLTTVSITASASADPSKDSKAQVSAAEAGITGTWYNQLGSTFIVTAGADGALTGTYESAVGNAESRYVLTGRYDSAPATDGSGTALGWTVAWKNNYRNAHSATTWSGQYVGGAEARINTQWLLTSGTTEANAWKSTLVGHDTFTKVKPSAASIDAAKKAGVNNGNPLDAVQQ
Torsin-1A (Homo sapiens), sequence (O14656 whole entry, looked up): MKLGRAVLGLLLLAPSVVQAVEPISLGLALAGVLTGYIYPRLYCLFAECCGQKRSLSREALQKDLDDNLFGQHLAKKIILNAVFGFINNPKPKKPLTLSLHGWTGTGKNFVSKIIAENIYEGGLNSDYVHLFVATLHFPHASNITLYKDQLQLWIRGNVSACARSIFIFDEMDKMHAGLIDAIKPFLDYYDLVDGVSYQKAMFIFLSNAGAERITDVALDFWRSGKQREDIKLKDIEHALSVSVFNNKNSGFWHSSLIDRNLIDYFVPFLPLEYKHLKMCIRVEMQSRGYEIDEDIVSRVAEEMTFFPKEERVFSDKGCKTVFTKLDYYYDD

For the compound `COC(=O)[C@@]1(Cc2ccccc2)[C@H]2c3cc(C(=O)N(C)C)n(Cc4ccc(S(C)(=O)=O)cc4)c3C[C@H]2CN1C(=O)c1ccccc1`, the composite z-score in experiment [1] is 0.493; in [6], 2.48; in experiment [7], 0.496; in experiment [8] it was -0.178; in experiment [9], 1.13; in experiment [10], -0.68. For the same compound, the z-score in experiment [2] is -1.6 (inactive); in experiment [3], -0.361 (inactive); in [4], 0.39 (inactive); in experiment [5], 1.02 (inactive).

Turning to `CC(C)(C)N1CC=CC23O[C@@H]4C=CCOC(=O)[C@@H]4[C@H]2C(=O)N(CCO)[C@@H]3C1=O` (stereo not given in full), the composite z-score in [1] is -0.887; in [6] it was -1.61; in [7], -0.32; in experiment [8] it was -2.49; in [9], -1.07; in experiment [10] it was -0.863. The z-score in experiment [2] is 0.262 (inactive); in experiment [3], 1.7 (inactive); in [4], 0.744 (inactive); in [5], 1.07 (inactive).

Regarding `COCCCNC(=O)[C@@]1(CCS(=O)(=O)c2ccccc2)COC(c2ccc(OCCCO)cc2)=N1`, the composite z-score in experiment [1] was 0.612; in [6] it was 2.53; in [7], 0.271; in experiment [8], 1.29; in [9], 1.49; in [10], -0.334. Also, the z-score in experiment [2] is -0.0036 (inactive); in experiment [3], 0.86 (inactive); in experiment [4], 0.918 (inactive); in [5], -0.387 (inactive).

For the compound `COC(=O)[C@]1(Cc2ccccc2)N=C(c2ccc(OCCCO)cc2)O[C@@H]1c1ccccc1CN=[N+]=[N-]`, the composite z-score in experiment [1] is 0.239; in experiment [6], -0.304; in [7] it was 0.233; in [8], -0.133; in [9], 0.104; in [10] it was 0.895. Also, the z-score is -5.39 (inactive) in experiment [2], -1.19 (inactive) in experiment [3], 2.31 (inactive) in experiment [4] and -1.5 (inactive) in experiment [5].

In the case of `O=C1C=C(c2ccccc2)C(=O)C2=C1CC([C@H]1Oc3ccccc3S(=O)(=O)N3CCC[C@@H]13)=CC2`, the composite z-score was -0.0842 in experiment [1]; 0.429 in [6]; -0.235 in [7]; -0.295 in experiment [8]; -0.495 in [9]; -0.0231 in experiment [10]. Also, the z-score in [2] was -6.3 (inactive); in experiment [3], 0.497 (inactive); in experiment [4] it was 4.67 (inactive); in experiment [5] it was 20.1 (active).

As to `NC(=O)NCC#Cc1ccc2c(c1)[C@]1(C(=O)N2)[C@H](c2ccc(OCCO)cc2)N2[C@H](c3ccccc3)[C@H](c3ccccc3)OC(=O)[C@H]2[C@@H]1C(=O)NC[C@H](O)c1ccccc1`, the composite z-score is -0.138 in experiment [1]; 0.079 in experiment [6]; -0.0195 in experiment [7]; -0.17 in [8]; -0.288 in experiment [9]; 0.398 in [10]. Besides, the z-score in experiment [2] is -2.86 (inactive); in experiment [3], 0.0532 (inactive); in experiment [4] it was -0.671 (inactive); in [5], -0.648 (inactive).

On to `Cc1ccc(S[C@]2(C(=O)NCc3ccccc3)CC(=O)N(Cc3ccccc3C(F)(F)F)[C@@H]2c2ccc(CO)cc2)cc1`, for which the composite z-score is -0.666 in experiment [1]; -1.05 in [6]; 0.0391 in [7]; -1.02 in [8]; -0.687 in experiment [9]; -0.998 in experiment [10]. Besides, the z-score in experiment [2] is -2.35 (inactive); in experiment [3], -0.937 (inactive); in experiment [4] it was -0.0888 (inactive); in experiment [5], -0.0177 (inactive).

`CC(C)OC(=O)CC(=O)CC(O)c1cccc([N+](=O)[O-])c1` (stereo not given): the composite z-score in [1] is 0.457; in experiment [6], 1.14; in [7] it was -0.0221; in [8] it was -0.324; in [9], 2.75; in experiment [10], -0.352. The z-score in [2] is -3.92 (inactive); in [3] it was -2.34 (inactive); in experiment [4] it was -0.676 (inactive); in experiment [5] it was -0.185 (inactive).

With `CN1C(=O)C2C(C3CC3)C=C3CN(Cc4cccc(Cl)c4)[C@@H]([C@@H](O)Cc4ccccc4)C3C2C1=O` (stereo not given in full), the composite z-score was -0.103 in experiment [1]; 0.599 in experiment [6]; -0.0221 in [7]; 0.667 in experiment [8]; 0.342 in experiment [9]; 1.78 in experiment [10]. In addition, the z-score in experiment [2] is -1.85 (inactive); in experiment [3], -0.0257 (inactive); in experiment [4], 5.58 (inactive); in experiment [5], 0.349 (inactive).

On to `CC[C@@H]1C=C(C(=O)O)[C@H](c2ccc(OC)cc2)N1S(=O)(=O)c1ccc(C)cc1`, for which the composite z-score was 0.0237 in experiment [1]; 0.114 in experiment [6]; -0.016 in [7]; -0.579 in [8]; 0.316 in [9]; -0.236 in experiment [10]. The z-score in [2] was -1.09 (inactive); in [3] it was 1.01 (inactive); in experiment [4], 0.0798 (inactive); in experiment [5], 0.0935 (inactive).

With `O=C1c2ccccc2[C@@]2(Cc3ccccc3N(Cc3ccccc3)C2=O)[C@H](c2ccc(CO)cc2)N1Cc1ccccc1Cl`, the composite z-score is -0.131 in experiment [1]; -0.463 in experiment [6]; -0.13 in experiment [7]; -1.29 in [8]; 0.454 in experiment [9]; -0.971 in experiment [10]. Besides, the z-score in [2] was -1.35 (inactive); in experiment [3] it was -1.09 (inactive); in experiment [4], -0.322 (inactive); in experiment [5], 0.164 (inactive).

Consider `[N-]=[N+]=Nc1ccccc1[C@@H]1OC(c2ccc(OCCCO)cc2)=N[C@]1(CCS(=O)(=O)c1ccccc1)C(=O)NCC(O)CO` (stereo not given in full), for which the composite z-score was -0.0534 in [1]; 1.54 in [6]; 0.0051 in [7]; 1.37 in experiment [8]; 1.61 in [9]; -0.475 in experiment [10]. Also, the z-score in [2] was -1.33 (inactive); in [3], -0.27 (inactive); in experiment [4] it was 0.0827 (inactive); in experiment [5], 0.0767 (inactive).

Take `CC(C)N1C(=O)c2ccccc2[C@](C)(C(=O)NCC(F)(F)F)[C@@H]1c1ccc(CO)cc1`: the composite z-score in experiment [1] is -0.218; in experiment [6] it was -0.913; in [7], 0.0516; in [8], -0.978; in [9] it was 0.33; in experiment [10], -0.982. Also, the z-score was -0.167 (inactive) in [2], 0.633 (inactive) in experiment [3], 0.414 (inactive) in [4] and -0.0278 (inactive) in [5].

For the compound `COc1ccc(C(=O)Nc2cccc(CN3C(=O)[C@]4(O[C@H](CC(=O)N5Cc6ccccc6C[C@H]5CO)[C@@H]([Si](C)(C)c5ccc(OC)cc5)[C@@H]4C)c4ccccc43)c2)cc1`, the composite z-score in experiment [1] is 0.711; in experiment [6] it was -0.266; in experiment [7], 0.114; in experiment [8], 0.671; in experiment [9] it was 0.701; in experiment [10] it was 2.19. Further, the z-score in [2] was -3.89 (inactive); in experiment [3], 0.269 (inactive); in experiment [4], -1.07 (inactive); in experiment [5] it was -0.442 (inactive).
